KB-3-1 cytotox – kills parental KB-3-1 adenocarcinoma cells. 400,000 tested, 1.4% active. KB-3-1 viability, CellTiter-Glo ATP luminescence, 72 h. Potency, µM (series often up to 46.1 µM), hits mostly cytotoxic; note: nearly all actives have a fitted effect of over 60% in size
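Here the drug-naive KB-3-1 line serves as comparator for MDR sub-line selectivity; cells received compound titrations, 72 h at 37 °C, then CellTiter-Glo readout.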
HT1080 IDH1KD tx – kills HT-1080 cells with IDH1 knockdown. HT-1080 IDH1 knockdown viability, ATP luminescence, 48 h. Potency, µM (top dose mostly 46.1 µM), usual class: cytotoxic. 360,000 tested, 2% active
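Viability of IDH1-knockdown HT-1080 fibrosarcoma cells was assessed by CellTiter-Glo after 48 h at 37 °C with titrated compound; concentration-effect curves were classified by fit quality and response size.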
KB-V1 cytotox – KB-V1 MDR subline cytotoxicity | Potency, µM (top dose mostly 46.1 µM), hits mostly cytotoxic | KB-V1 MDR cells viability, CellTiter-Glo, 72 h | 400,000 tested, 3.4% active | AID 1347076; note: nearly all actives have a fitted effect of over 60% in size
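Cells of the MDR subline KB-V1 are plated, dosed with compound at multiple concentrations, and incubated 72 h at 37 degrees C; CellTiter-Glo is then added and luminescence read after 10 min.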
HT1080-NT tox – kills 2HG-producing HT-1080-NT fibrosarcoma cells; HT-1080-NT fibrosarcoma viability, CellTiter-Glo ATP luminescence, 48 h; Potency, µM (series often up to 46.1 µM), actives largely listed as cytotoxic; 360,000 tested, 1.6% active; AID 686970;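 note: NT is the 2HG producing partner of a matched IDH1 knockdown line; nearly all actives have a fitted effect of over 55% in size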
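Viability of the 2HG-overproducing fibrosarcoma line after 48 hours of compound exposure at 37 degrees C was determined by luminescence with CellTiter-Glo, and concentration-effect curves were then fitted and categorized.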
A number is an active result; 0 = inactive; ? = inconclusive; - = no result shown; [ ] = dose if it differs, or a comment. Shown are actives, neighbours in structure and some others; about 5.7% of the full set was active somewhere. Calls come from the whole dose curve; as a rule, active = well fitted curve in the direction sought with a large enough effect; inconclusive = small, poorly fitted or top-dose-only effect, or another doubt; inactive = no such curve, though single readings can be large; an effect the other way counts as inactive or inconclusive.

SMILES	KB-3-1 cytotox	HT1080 IDH1KD tx	KB-V1 cytotox	HT1080-NT tox
O=C(NCCSCc1c(F)cccc1Cl)C1CCN(S(=O)(=O)Cc2ccccc2)CC1	0	-	0	-
NC(=O)c1ccc(Cn2c(C(=O)c3cc(Cl)c(N)c(Cl)c3)c3ccccc3[n+]2[O-])cc1	?	12µM	0	16µM
CCOc1cc(CNCCSc2nnnn2C)cc(Br)c1OCc1ccc(F)cc1	?	0	18µM	23µM
CC1Sc2ccc(S(=O)(=O)N3CCC(C(=O)Nc4ccc(Cl)cc4)CC3)cc2NC1=O (stereo unspecified)	?	?	?	20.6µM
O=C(O)Cc1c(-c2ccccc2)c2cc(Cl)ccc2[nH]c1=O	0	0	0	0
O=Cc1cccc(C=O)c1	0	-	0	-
Cc1ccc(C(=O)Nc2nnc(S(=O)(=O)N(C)Cc3ccc(F)cc3)s2)cc1	0	-	0	-
CC(C)Cn1cc(C(=O)NCCCN2CCCC2=O)c2c3ccccc3n(C)c2c1=O	0	0	5.8µM	0
Cn1c(=O)c2c(nc(Br)n2CCc2ccccc2)n(C)c1=O	0	0[9.24 µM]	16µM	0
Cc1ccc(Cn2c(C(=O)NCc3ccccc3Cl)cc3sccc32)cc1	0	-	0	-
CC1=NNC(=O)/C1=C\c1cn(-c2ccccc2)nc1-c1ccc(F)cc1	0	5.8µM	?	10µM
Cc1ccc2ccc3cc(C(=O)Nc4ccc(C)c(F)c4)nc3c2[nH]1	0	-	?	-
COc1cc(-c2cnc3c(NC=O)cc(-c4ccc(C)cc4)cn23)cc(OC)c1OC	0.164µM	?	0.581µM	?
COc1ccccc1NC(=O)Nc1nc(C(N)Cc2ccc(C(F)(F)F)cc2)cs1 (stereo unspecified)	?	-	0	-
Cc1ccccc1-n1nnnc1Sc1nnnn1-c1ccccc1	?	14.6µM	?	?
COc1ccccc1OCCCCN1CCN(c2ccccc2OC)CC1	0	0	0	0
COc1ccccc1N1CCN(CCCCCCOc2ccc(F)cc2)CC1	?	0	3.7µM	0
CC(CCC(C)[n+]1cccc(Br)c1)[n+]1cccc(Br)c1 (stereo unspecified)	?	-	0	-
CCOc1ccc(C(C)=O)cc1CSC(=N)N	0	0	0	0
CN(C)CCCCCCNc1nccc(N2CCN(C)CC2)n1	?	-	0	-
N=c1ccn(Cc2ccc(Cl)cc2Cl)cc1	6.5µM	0[9.24 µM]	0	?
O=C(CSc1nnc(-c2ccncc2)n1-c1ccccc1)N1CCN(c2ccc(Cl)cc2)CC1	0	0	16µM	0
Cc1ccc(S(=O)(=O)N/N=C/c2cc(Br)ccc2O)cc1	0	0	0	0
CCOC(=O)C1CCCN(C(=O)c2cccc(S(=O)(=O)N(C)c3ccc(OC)cc3)c2)C1 (stereo unspecified)	0	0	?	0
Cc1cc(C)n(CC(O)COc2ccc(Cl)cc2Cl)n1 (stereo unspecified)	?	0	10µM	0
SMILES	KB-3-1 cytotox	HT1080 IDH1KD tx	KB-V1 cytotox	HT1080-NT tox
CC(CCc1ccccc1)NC(=O)C1CCN(S(=O)(=O)N2CCOCC2)CC1 (stereo unspecified)	0	0	21µM	0
CCc1cccc(NC(=O)CSc2ncc3c(n2)-c2ccc(Cl)cc2N(Cc2ccccc2)S3(=O)=O)c1	0	-	0	-
Cc1ccc(-c2nc(C#N)c(NCCN3CCCCC3)o2)cc1	0	0	23µM	0
C=CCn1c(COc2ccccc2F)nnc1SCC(=O)Nc1cc2oc3ccccc3c2cc1OC	?	0	?	0
Cc1csc(Sc2nc3c(c(=O)[nH]c(=O)n3C)n2CCCc2ccccc2)n1	?	0	4.1µM	0
O=[N+]([O-])c1cccc(/C=N/n2cnnc2)c1	0	0	0	0
CCN(CC)C(=O)C1=C(C)N(CCC2=CCCCC2)C(=O)C(CC(=O)NCc2cccs2)C1 (stereo unspecified)	0	0	?	0
COc1ccc(N(CC(=O)Nc2cccc3ccccc23)S(C)(=O)=O)cc1	0	0	0	0
CC1CC(C)CN(S(=O)(=O)c2ccc(NC(=O)c3ccc(=O)[nH]c3)cc2)C1 (stereo unspecified)	4.6µM	5.2µM	0	5.8µM
COc1ccc(C(=O)Cn2nc(CNc3ccc(Br)cc3)[n+]3c2CCCCC3)cc1	20.6µM	?	0	?
O=c1c2oc3ccccc3c2n(Cc2ccccc2F)c(=O)n1Cc1ccccc1	0	-	0	-
CCCOc1ccc(-c2cccc(NS(=O)(=O)c3cc(OC)ccc3OC)c2)nn1	0	-	0	-
CC(C)(C)c1ccc(S(=O)(=O)N2CCN(Cc3noc(CCC(=O)N4CCCCC4)n3)CC2)cc1	0	-	0	-
COc1ccc(C2c3[nH]c4ccc(OC)cc4c3CCN2C(=O)Nc2ccccc2)cc1 (stereo unspecified)	10µM	-	?	-
CC(C)c1cc(Br)ccc1OCCCN1C(=O)NC(C)(C)C1=O	?	0	13µM	0
COc1ccc(-c2cn(-c3ccc(Cl)cc3)c3[n+]2CCCCC3)cc1	9.2µM	0	0	0
O=C(Nc1ccc(CN2CCOCC2)cc1)c1ccc(Cl)cc1	?	0	9.2µM	0
Cc1ccc(NN2C(=O)C=C(c3ccccc3)C2=O)cc1	0	16.4µM	0	23.1µM
CC(C(=O)Nc1ccc2c(c1)OCO2)N(C)CC(=O)Nc1ccc(Cl)cc1 (stereo unspecified)	0	0	23µM	0
CC(C(=O)Nc1ccccc1-c1ccccc1)N(C)Cc1nc2ccccc2c(=O)[nH]1 (stereo unspecified)	?	23µM	12µM	23µM
COC(=O)c1cc2oc3ccccc3c2n1Cc1nc(-c2ccccc2Cl)oc1C	0	-	?	-
O=C(Nc1ccccc1C(F)(F)F)C1CCCC1	0	0	0	0
CCOC(=O)CSC1=C(C#N)C(c2ccc(C)o2)CC(=O)N1 (stereo unspecified)	0.58µM	0.58µM	?	1µM
CCn1cc(C(=O)OCC(=O)Nc2cc(OC)cc(OC)c2)c(=O)c2ccc(C)nc21	0	-	0	-
COc1ccc(NC(=O)C[C@H]2C(=O)N(c3ccccc3)C[C@@H]2Cc2ccccc2)cc1	0	0	15µM	0
SMILES	KB-3-1 cytotox	HT1080 IDH1KD tx	KB-V1 cytotox	HT1080-NT tox
Fc1ccc(OCCCCCN2CCCC2)cc1	0	0	0	0
Cc1cc(=O)n2[nH]c(-c3ccc(C(C)(C)C)cc3)cc2n1	?	?	15µM	?
Cc1ccc(N=C2CCCN2Cc2ccccc2)c(C#N)c1	?	0	18µM	0
CCN1CCN(CCCNC(=O)Cn2c(-c3cccs3)cc3cc(F)ccc32)CC1	0	-	0	-
COc1ccccc1CNC(=O)c1c(O)nc2c(C)cccn2c1=O	0	-	?	-
COc1ccc(OC)c(C(=O)/C=C/c2cccnc2)c1	?	?	?	20.6µM
Cc1ccc(-n2c(SCC(=O)NCc3ccccc3)nc3n[nH]c(C)c3c2=N)cc1Cl	0	-	0	-
CCCCc1c(-c2ccccc2OC)ncn1CCc1cccc(F)c1	?	18µM	16µM	21µM
CCOC(=O)C1CCCN(C(=O)CCS(=O)(=O)c2cc3c(cc2Cl)NC(=O)CO3)C1 (stereo unspecified)	0	-	0	-
COc1ccccc1N(CC(=O)Nc1cccnc1)S(=O)(=O)c1ccccc1	0	0	?	0
Cc1cccc(N2CCN(C(=O)Cn3ncc4c5ccccc5n(C)c4c3=O)CC2)c1C	0	-	0	-
c1ccc(-c2c[n+]3c(n2-c2ccccc2)CCC3)cc1	?	?	0	21µM

High-throughput results from PubChem.
